# Reference: article PMC5540273 (PLoS ONE, 2017)
# Read-outs that look alike come from different tables or passages of the source.
# Tests used:
# PIK3C2G = conditions: concentration: 1 μM, replicates: in singlicate; n = 1
# PIK3CA = conditions: concentration: 1 μM, replicates: in singlicate; n = 1
# PIK3CB = conditions: concentration: 1 μM, replicates: in singlicate; n = 1
# PIK3CD = conditions: concentration: 1 μM, replicates: in singlicate; n = 1
# PIK3CG = conditions: concentration: 1 μM, replicates: in singlicate; n = 1
# PIK4CB = tested on: T1, PIK4CB; conditions: concentration: 1 μM, replicates: in singlicate; n = 1
# T1 construct: gene PI4KB
# PIKFYVE = conditions: concentration: 1 μM, replicates: in singlicate; n = 1
# PIM1 = conditions: concentration: 1 μM, replicates: in singlicate; n = 1
# PIM2 = conditions: concentration: 1 μM, replicates: in singlicate; n = 1
# PIM3 = conditions: concentration: 1 μM, replicates: in singlicate; n = 1
# PIP5K1A = conditions: concentration: 1 μM, replicates: in singlicate; n = 1
# PIP5K1C = conditions: concentration: 1 μM, replicates: in singlicate; n = 1
# PIP5K2B = conditions: concentration: 1 μM, replicates: in singlicate; n = 1
# PIP5K2C = tested on: T2, PIP5K2C; conditions: concentration: 1 μM, replicates: in singlicate; n = 1
# T2 construct: gene PIP4K2C
# PKAC-alpha = tested on: T3, PKAC-alpha; conditions: n = 1
# T3 construct: gene PRKACA
# PKAC-beta = tested on: T4, PKAC-beta; conditions: n = 1
# T4 construct: gene PRKACB
# PKMYT1 = conditions: concentration: 1 μM, replicates: in singlicate; n = 1
# PKN1 = conditions: n = 1
# PKN2 = conditions: concentration: 1 μM, replicates: in singlicate; n = 1
# PLK1 = conditions: concentration: 1 μM, replicates: in singlicate; n = 1
# [1] = concentration: 1 μM, replicates: in singlicate
# 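Further: KINOMEscan kinase panel screen.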
smiles,measurement,setting,value
FC(F)(F)c1ccc(/C=C/c2cncnc2Nc2ccc3[nH]c(Cc4ccccc4)nc3c2)cc1 [GW709199],%Inh,PIK3C2G,0%
same,%Inh,PIK3CA,0%
same,%Inh,PIK3CB,0%
same,%Inh,PIK3CD,0%
same,%Inh,PIK3CG,0%
same,%Inh,PIK4CB,0%
same,%Inh,PIKFYVE,8%
same,%Inh,PIM1,0%
same,%Inh,PIM2,22%
same,%Inh,PIM3,0%
same,%Inh,PIP5K1A,32%
same,%Inh,PIP5K1C,30%
same,%Inh,PIP5K2B,0%
same,%Inh,PIP5K2C,38%
same,%Inh,PKAC-alpha; [1],0%
same,%Inh,PKAC-beta; [1],29%
same,%Inh,PKMYT1,25%
same,%Inh,PKN1; [1],0%
same,%Inh,PKN2,12%
same,%Inh,PLK1,0%
CC(=O)Nc1nc2cnc(Nc3cc(NC(=O)c4cccc(C5(C#N)CC5)c4Cl)ccc3C)nc2s1,%Inh,PIK3C2G,27%
same,%Inh,PIK3CA,0%
same,%Inh,PIK3CB,12%
same,%Inh,PIK3CD,14%
same,%Inh,PIK3CG,0%
same,%Inh,PIK4CB,0%
same,%Inh,PIKFYVE,0%
same,%Inh,PIM1,2%
same,%Inh,PIM2,4%
same,%Inh,PIM3,0%
same,%Inh,PIP5K1A,8%
same,%Inh,PIP5K1C,4%
same,%Inh,PIP5K2B,46%
same,%Inh,PIP5K2C,0%
same,%Inh,PKAC-alpha; [1],0%
same,%Inh,PKAC-beta; [1],0%
same,%Inh,PKMYT1,0%
same,%Inh,PKN1; [1],0%
same,%Inh,PKN2,0%
same,%Inh,PLK1,0%
CCCCc1nn2ncccc2c1-c1ccnc(Nc2ccc(N3CCN(C)CC3)cc2)n1 [GW684941],%Inh,PIK3C2G,0%
same,%Inh,PIK3CA,0%
same,%Inh,PIK3CB,0%
same,%Inh,PIK3CD,41%
same,%Inh,PIK3CG,0%
same,%Inh,PIK4CB,74%
same,%Inh,PIKFYVE,51%
same,%Inh,PIM1,0%
same,%Inh,PIM2,0%
same,%Inh,PIM3,0%
same,%Inh,PIP5K1A,33%
same,%Inh,PIP5K1C,48%
same,%Inh,PIP5K2B,5%
same,%Inh,PIP5K2C,96.7%
same,%Inh,PKAC-alpha; [1],0%
same,%Inh,PKAC-beta; [1],8%
same,%Inh,PKMYT1,0%
same,%Inh,PKN1; [1],5%
same,%Inh,PKN2,0%
same,%Inh,PLK1,0%
COc1cc(Nc2ncc3c(C)nc(-c4cc5ccccc5[nH]4)n3n2)cc(OC)c1OC [GW869516],%Inh,PIK3C2G,0%
same,%Inh,PIK3CA,0%
same,%Inh,PIK3CB,0%
same,%Inh,PIK3CD,0%
same,%Inh,PIK3CG,30%
same,%Inh,PIK4CB,0%
same,%Inh,PIKFYVE,0%
same,%Inh,PIM1,4%
same,%Inh,PIM2,0%
same,%Inh,PIM3,0%
same,%Inh,PIP5K1A,0%
same,%Inh,PIP5K1C,89%
same,%Inh,PIP5K2B,29%
same,%Inh,PIP5K2C,90.3%
same,%Inh,PKAC-alpha; [1],0%
same,%Inh,PKAC-beta; [1],51%
same,%Inh,PKMYT1,25%
same,%Inh,PKN1; [1],0%
same,%Inh,PKN2,0%
same,%Inh,PLK1,19%
Cl.Cl.NCC(NC(=O)c1cc(-c2ccccc2)c(-c2ccnc3[nH]ccc23)s1)c1ccccc1 (centres unmarked) [GSK1321561],%Inh,PIK3C2G,0%
same,%Inh,PIK3CA,0%
same,%Inh,PIK3CB,0%
same,%Inh,PIK3CD,0%
same,%Inh,PIK3CG,4%
same,%Inh,PIK4CB,0%
same,%Inh,PIKFYVE,0%
same,%Inh,PIM1,0%
same,%Inh,PIM2,0%
same,%Inh,PIM3,0%
same,%Inh,PIP5K1A,8%
same,%Inh,PIP5K1C,50%
same,%Inh,PIP5K2B,14%
same,%Inh,PIP5K2C,7%
same,%Inh,PKAC-alpha; [1],98.3%
same,%Inh,PKAC-beta; [1],97%
same,%Inh,PKMYT1,3%
same,%Inh,PKN1; [1],25%
same,%Inh,PKN2,19%
same,%Inh,PLK1,5%
Clc1ccc(-c2nn3ncccc3c2-c2ccnc(Nc3ccc4c(c3)OCCO4)n2)cc1 [GW829116],%Inh,PIK3C2G,0%
same,%Inh,PIK3CA,0%
same,%Inh,PIK3CB,0%
same,%Inh,PIK3CD,0%
same,%Inh,PIK3CG,0%
same,%Inh,PIK4CB,0%
same,%Inh,PIKFYVE,25%
same,%Inh,PIM1,13%
same,%Inh,PIM2,6%
same,%Inh,PIM3,0%
same,%Inh,PIP5K1A,17%
same,%Inh,PIP5K1C,0%
same,%Inh,PIP5K2B,0%
same,%Inh,PIP5K2C,43%
same,%Inh,PKAC-alpha; [1],24%
same,%Inh,PKAC-beta; [1],0%
same,%Inh,PKMYT1,2%
same,%Inh,PKN1; [1],0%
same,%Inh,PKN2,0%
same,%Inh,PLK1,0%
CCn1c(-c2nonc2N)nc2c(C#CC(C)(C)O)ncc(OCCCCN)c21.O=C(O)C(F)(F)F.O=C(O)C(F)(F)F [GSK507274],%Inh,PIK3C2G,11%
same,%Inh,PIK3CA,0%
same,%Inh,PIK3CB,0%
same,%Inh,PIK3CD,0%
same,%Inh,PIK3CG,0%
same,%Inh,PIK4CB,0%
same,%Inh,PIKFYVE,88%
same,%Inh,PIM1,69%
same,%Inh,PIM2,85%
same,%Inh,PIM3,78%
same,%Inh,PIP5K1A,26%
same,%Inh,PIP5K1C,0%
same,%Inh,PIP5K2B,6%
same,%Inh,PIP5K2C,0%
same,%Inh,PKAC-alpha; 1 µM,92.5%
same,%Inh,PKAC-beta; 1 µM,95.6%
same,%Inh,PKMYT1,0%
same,%Inh,PKN1; 1 µM,5%
same,%Inh,PKN2,0%
same,%Inh,PLK1,5%
O=C(NC1CCN(c2ccnc(Nc3ccc(F)cc3)n2)C1)c1cc2ccccc2s1 (centres unmarked) [GSK1379716],%Inh,PIK3C2G,0%
same,%Inh,PIK3CA,0%
same,%Inh,PIK3CB,0%
same,%Inh,PIK3CD,0%
same,%Inh,PIK3CG,0%
same,%Inh,PIK4CB,0%
same,%Inh,PIKFYVE,4%
same,%Inh,PIM1,20%
same,%Inh,PIM2,0%
same,%Inh,PIM3,11%
same,%Inh,PIP5K1A,7%
same,%Inh,PIP5K1C,60%
same,%Inh,PIP5K2B,0%
same,%Inh,PIP5K2C,42%
same,%Inh,PKAC-alpha; [1],0%
same,%Inh,PKAC-beta; [1],0%
same,%Inh,PKMYT1,6%
same,%Inh,PKN1; [1],0%
same,%Inh,PKN2,0%
same,%Inh,PLK1,7%
CN(c1ccc(NC(=O)Nc2cc(C(F)(F)F)ccc2F)cc1)c1ccnc(Nc2ccc(S(N)(=O)=O)cc2)n1 [GW809893],%Inh,PIK3C2G,39%
same,%Inh,PIK3CA,3%
same,%Inh,PIK3CB,0%
same,%Inh,PIK3CD,30%
same,%Inh,PIK3CG,31%
same,%Inh,PIK4CB,0%
same,%Inh,PIKFYVE,0%
same,%Inh,PIM1,0%
same,%Inh,PIM2,0%
same,%Inh,PIM3,0%
same,%Inh,PIP5K1A,10%
same,%Inh,PIP5K1C,14%
same,%Inh,PIP5K2B,0%
same,%Inh,PIP5K2C,94.6%
same,%Inh,PKAC-alpha; [1],18%
same,%Inh,PKAC-beta; [1],18%
same,%Inh,PKMYT1,1%
same,%Inh,PKN1; [1],0%
same,%Inh,PKN2,8%
same,%Inh,PLK1,3%
COC(=O)Nc1nc2ccc(Oc3ccc(NC(=O)Nc4cc(C(F)(F)F)ccc4F)cc3)cc2n1C.Cl [GW692089],%Inh,PIK3C2G,4%
same,%Inh,PIK3CA,0%
same,%Inh,PIK3CB,0%
same,%Inh,PIK3CD,0%
same,%Inh,PIK3CG,0%
same,%Inh,PIK4CB,0%
same,%Inh,PIKFYVE,6%
same,%Inh,PIM1,0%
same,%Inh,PIM2,24%
same,%Inh,PIM3,0%
same,%Inh,PIP5K1A,74%
same,%Inh,PIP5K1C,61%
same,%Inh,PIP5K2B,22%
same,%Inh,PIP5K2C,41%
same,%Inh,PKAC-alpha; [1],0%
same,%Inh,PKAC-beta; [1],0%
same,%Inh,PKMYT1,0%
same,%Inh,PKN1; [1],0%
same,%Inh,PKN2,11%
same,%Inh,PLK1,0%
